Assay outcomes: PubChem, several laboratories
ATG4B inh: ATG4B protease inhibitors, primary screen, biochemical, fluorescence, uHTS; Cysteine protease ATG4B (Homo sapiens), Q9Y4P1; ATG4B cleavage of LC3-PLA2, NBD-HPC fluorescence, 1 h; inhibition, % at 8.33 µM; hit rate 0.51% among 340,000; in the data active = inhibition above about 40%
Target sequence (Q9Y4P1 whole entry, looked up): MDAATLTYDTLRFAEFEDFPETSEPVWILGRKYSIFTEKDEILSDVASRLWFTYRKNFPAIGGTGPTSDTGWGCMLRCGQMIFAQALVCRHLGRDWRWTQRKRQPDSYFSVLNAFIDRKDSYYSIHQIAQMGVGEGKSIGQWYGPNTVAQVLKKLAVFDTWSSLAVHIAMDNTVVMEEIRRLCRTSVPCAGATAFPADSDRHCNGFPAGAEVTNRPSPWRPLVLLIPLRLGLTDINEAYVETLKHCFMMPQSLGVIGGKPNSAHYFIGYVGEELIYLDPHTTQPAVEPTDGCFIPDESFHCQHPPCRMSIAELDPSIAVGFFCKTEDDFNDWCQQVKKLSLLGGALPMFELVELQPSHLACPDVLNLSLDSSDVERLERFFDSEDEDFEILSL
SUMO Mot1 rescue: yeast Mot1-301 growth rescue at high temperature, primary screen, SUMOylation pathway inhibitor project, S. cerevisiae, ATP luminescence, 38.5C; S. cerevisiae Mot1-301 growth rescue; percent above DMSO median, 100 means doubled; growth rescue, % at 18.8 µM; hit rate 1% among 320,000; AID 2716, 2010;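 active = every valid replicate shows activation above 250% relative to neutral control wells; inactive = the rest, any valid replicate at or below 250%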;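 also: OY570 slx delta 5 strain wells were the positive control but not used for scaling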
V-ATPase pH: regulators of yeast V-ATPase proton pumping, primary screen, pHLuorin cytosolic pH fluorescence. S. cerevisiae. response, % at 10 µM. hit rate 0.37% among 350,000; in the data active = response mostly above about 7.3%, no sharp cut-off; inactive = mostly below about 5.4%; also: actives read high
AI-2 QS mod: Vibrio harveyi AI-2 quorum sensing modulators, primary screen, JMH597 strain, luminescence/OD600 ratio; Vibrio harveyi JMH597 AI-2 luminescence/OD600 ratio, 9 h; stronger effect = lower value; strain lacks LuxN and CqsS sensors; 0 = neutral-control median; activity change, % at 7.5 µM; hit rate 0.4% among 300,000; AID 2094, 2009; in the data active = activity change below about -75%, passing the limit was not always enough;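 also: luminescence divided by OD600 gain over 9 h not by final OD600 alone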
Efflux pump inh: inhibitors of Candida efflux pumps in yeast, primary screen, S. cerevisiae, Nile Red, multiplex | S. cerevisiae Candida pump triplex | inhibition, % at 10 µM | hit rate 0.44% among 330,000;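 active = plate passing quality check with inhibition over a set limit, or well fluorescence over plate mean plus 4 SD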;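 also: Nile Red retained in pooled yeast measured as flow cytometry median fluorescence; 0% = buffer negative control and 100% = Enniatin B positive control; higher means more Nile Red kept so more efflux inhibition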
V-ATPase pH SP: yeast V-ATPase proton pumping modulators, confirmation, S. cerevisiae, pH-sensitive GFP, second cherry-pick; AID 602197, 2012; hit rate 2% among 980; shares compounds with V-ATPase pH; S. cerevisiae pHLuorin cytosolic pH, V-ATPase proton transport; response, % at 10 µM; in the data active = response above about 24%;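 also: plate controls were vehicle wells for no effect and positive control wells for full effect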
An asterisk follows results filed as active; . = no result given. This is a sample that favours compounds with a hit; in the whole collection about 2.5% have one here.

SMILES	ATG4B inh	SUMO Mot1 rescue	V-ATPase pH	AI-2 QS mod	Efflux pump inh	V-ATPase pH SP
Nc1ccccc1NC1=CC(=O)CC(c2ccco2)C1 (configuration not stated)	-2	-5	11*	22	0	1
CCOC(=O)C(CCCOc1ccc(C)cc1)C(=O)OCC	1	-7	9.6*	8	0	-6
CC(=O)Nc1ccc(C=C(C#N)c2ccc(C)cc2)cc1	.	.	-2	.	.	.
CCOC(=O)Cc1nc2ccccc2[nH]1	7	955	3	17	0	-5
CCOC(=O)CSCC(=O)Nc1c(C(=O)C2CC2)oc2ccccc12	-3	5	7.5*	10	0	1
O=C(Nc1ccc(N2CCN(C(=O)c3ccccc3F)CC2)cc1)c1cncc(Br)c1	-7	-10	-3	28	0	.
CC(=O)c1ccc(NC(=O)CN2CCC(NC(=O)c3ccccc3C)CC2)cc1	.	.	8.2*	.	.	-1
CNCc1cc(Cl)cc(OC)c1OC(C)C	-3	.	7.7*	22	.	-2
COc1cc2nc(CN(C)Cc3ccc(SC)cc3)[nH]c(=O)c2cc1OC	2	2	6	20	0	.
Cc1cnnc2c1-c1no[n+]([O-])c1CC2	17	5	14*	24	0	0
COC(=O)c1cc(S(=O)(=O)Nc2cccc(C)c2C)cn1C	4	-5	11*	9	0	6
O=C(NCc1ccco1)Nc1ccc(Br)cc1	12	2	11*	7	0	0
CCOC(=O)c1sc(S(C)=O)c2c1CCc1conc1-2 (configuration not stated)	-6	-4	1	14	0	.
Cc1ccc(CNC(=O)C(=O)NCC2OCCN2S(=O)(=O)c2ccc(C)cc2)cc1 (configuration not stated)	5	25	0	19	0	.
CC(Sc1nnc(-c2ccco2)n1C)C(=O)N(C)C1CCCCC1 (configuration not stated)	2	-6	-2	16	0	.
COc1cc(CN2CCCC(CO)(Cc3cccc(Cl)c3)C2)cc(OC)c1O (configuration not stated)	0	2	1	12	0	.
CC(=O)Nc1ccc(S(=O)(=O)NCCC(=O)OCC(=O)NNC(=O)c2ccccc2)cc1	-4	-13	0	19	0	.
CC(C)c1ccc(C(=O)OCC(=O)Nc2cccc(S(=O)(=O)NC3=NCCC3)c2)cc1	.	.	7.2*	.	.	1
CS/C(N)=N/S(=O)(=O)c1ccc(NC(C)=O)cc1	-1	2	1	21	0	.
NS(=O)(=O)c1cccc(NC(=O)CSc2nnc(-c3ccccc3)o2)c1	-3	-15	-9	.	0	0
CCOC(=O)c1[nH]c2ccccc2c1NC(=O)c1nonc1C	2	-15	-3	-3	0	-30
Cc1ccccc1CNC(=O)C(=O)NCCC1CCCCN1S(=O)(=O)c1cccs1 (configuration not stated)	-6	9	-1	16	0	.
CCOc1ccccc1NC(=O)COC(=O)C1CC(=O)N(c2c(C)cccc2C)C1 (configuration not stated)	-2	-4	9	22	1	.
O=C(COC(=O)/C=C/c1ccccc1Cl)NC(=O)Cc1ccccc1	4	9	9.9*	24	-1	2
Cn1nc(NC(=O)C(C)(C)C)c2c(F)cccc21	-2	36	12*	17	0	1
SMILES	ATG4B inh	SUMO Mot1 rescue	V-ATPase pH	AI-2 QS mod	Efflux pump inh	V-ATPase pH SP
N=c1c(C(=O)NCc2ccc3c(c2)OCO3)cc2c(=O)n3ccccc3nc2n1Cc1cccnc1	0	-14	1	9	0	.
COc1ccc(OCc2nn3c(-c4ccccn4)nnc3s2)cc1	3	179	9.5*	8	0	2
CCOCC(=O)N1CCN(Cc2ccc3c(c2)OCO3)CC1	12	3	9.3*	14	0	0
Cc1cc(C)n(CCCNC(=O)c2ccc(S(=O)(=O)NCc3ccco3)cc2)n1	0	41	3	9	0	.
Cc1cccc(OCC(=O)Nc2ccc(C(=O)Nc3ccccc3C(=O)O)cc2)c1C	11	-11	-2	16	0	.
C=CCn1c(SCC(=O)N(CC)C2CCS(=O)(=O)C2)nc2scc(-c3ccccc3)c2c1=O (configuration not stated)	-6	.	-1	.	.	.
